Source: PubChem (several laboratories)
KLK7 zymogen act = activators of human kallikrein-7 zymogen. 370,000 compounds, 0.9% hits. activation, % at 7 µM. P49862. purified proKLK7, EDANS-DABCYL substrate fluorescence; 100% is mature enzyme control, 0% vehicle;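 active = activation above the mean of all tested compounds plus 3 SD, computed per campaign excluding outliers beyond control limits, cut at about 13% in these data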
HGIII-sPLA2 inh = Blocks human group III sPLA2 activity; 370,000 compounds, 0.56% hits; AID 743126; inhibition, % at 12.2 µM; Q9NZ20; QFRET BODIPY PC-A2 liposome hydrolysis, fluorescence;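 active = inhibition above mean plus 3 SD of compounds lying within the high and low control bounds, cut at about 19% in these data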;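 also: 0% = median of test compound wells and 100% = no enzyme DMSO wells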
ADAM17 inh = inhibitors of human ADAM17; P78536; recombinant ADAM17, EDANS/DABCYL FRET peptide cleavage; inhibition, % at 6.95 µM; 370,000 compounds, 0.83% hits; AID 720648;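 active = inhibition above the mean of compounds lying between control limits plus 3 SD, set per campaign, cut at about 8.5% in these data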;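 also: 0% = DMSO-only wells as the low control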
CendR NRP1 mod = alters CendR peptide binding to human NRP-1; FAM-RPARPAR peptide binding to NRP-1, fluorescence polarization; inhibition, % at 25 µM; AID 602438; 360,000 compounds, 0.85% hits;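 active = inhibition or corrected inhibition above about 18%, plus a signal ratio from 0.5 to 1.5, limit read from the data, passing the limit was not always enough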
ADAM10 inh = ADAM10 inhibition, QFRET primary screen; O14672; recombinant ADAM10, EDANS/DABCYL FRET peptide cleavage, 3 h; inhibition, % at 7 µM; 370,000 compounds, 0.62% hits; AID 720582;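 active = inhibition above a per-campaign cutoff equal to the mean of compounds falling between control-based bounds plus 3 SD, cut at about 20% in these data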;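 also: 0% = DMSO wells while the 100% control is not disclosed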
Target sequence (O14672 214-748 limits assumed): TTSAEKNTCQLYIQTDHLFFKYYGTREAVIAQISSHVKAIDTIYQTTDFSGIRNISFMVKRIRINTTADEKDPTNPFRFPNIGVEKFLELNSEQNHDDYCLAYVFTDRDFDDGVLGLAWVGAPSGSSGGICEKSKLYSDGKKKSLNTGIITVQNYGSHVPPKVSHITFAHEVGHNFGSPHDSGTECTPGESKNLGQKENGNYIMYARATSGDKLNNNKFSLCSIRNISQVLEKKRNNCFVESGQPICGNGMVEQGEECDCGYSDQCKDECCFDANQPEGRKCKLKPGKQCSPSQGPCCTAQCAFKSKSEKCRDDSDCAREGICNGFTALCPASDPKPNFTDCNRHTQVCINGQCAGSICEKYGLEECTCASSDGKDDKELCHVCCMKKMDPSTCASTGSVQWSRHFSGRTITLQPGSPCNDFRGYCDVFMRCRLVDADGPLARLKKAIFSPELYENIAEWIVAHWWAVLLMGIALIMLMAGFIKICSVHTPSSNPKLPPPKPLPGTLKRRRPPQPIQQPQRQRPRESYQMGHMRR
ADAM10 confirm = human ADAM10 inhibition, confirmation; inhibition, % at 6.95 µM; 2,100 compounds, 1% hits; shares compounds with ADAM10 inh; ADAM10 QFRET peptide cleavage, EDANS fluorescence;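 active = inhibition above about 20% chosen separately for each screening run, limit read from the data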;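 also: 0% = DMSO wells and 100% = marimastat wells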
ADAM17 counter = inhibits human ADAM17 in ADAM10 exosite counter-screen | shares compounds with ADAM10 inh | ADAM17 QFRET peptide cleavage, EDANS fluorescence | inhibition, % at 6.95 µM | 2,100 compounds, 0.5% hits | AID 743214;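 active = mean triplicate inhibition above the solvent-only control wells' mean plus 3 SD, cut at about 12% in these data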;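 also: 0% = DMSO wells and 100% = marimastat wells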
ADAM10 ctr = inhibits human ADAM10 in ADAM17 exosite counter-screen. shares compounds with ADAM17 inh. recombinant ADAM10, EDANS/DABCYL FRET peptide cleavage, 3 h. inhibition, % at 6.95 µM. 2,900 compounds, 47% hits;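 active = mean inhibition over the triplicate runs exceeds the activity threshold set in the earlier primary screen, cut at about 20% in these data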;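 also: 0% = DMSO wells and 100% = marimastat wells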
ADAM17 confirm = confirmation of inhibitors of human ADAM17; inhibition, % at 6.95 µM; 2,900 compounds, 65% hits; recombinant ADAM17, EDANS/DABCYL QFRET peptide cleavage; shares compounds with ADAM17 inh;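 active = mean inhibition across replicates above the hit cutoff set in the primary screen, cut at about 8.5% in these data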;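 also: 0% = DMSO wells and 100% = marimastat wells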
An asterisk follows results filed as active; nt = no result given. An excerpt weighted towards active compounds, which were near 3.4% of everything screened.

SMILES | KLK7 zymogen act | HGIII-sPLA2 inh | ADAM17 inh | CendR NRP1 mod | ADAM10 inh | ADAM10 confirm | ADAM17 counter | ADAM10 ctr | ADAM17 confirm
CCCC[C@H]1C2CC(OC(=O)Nc3cccc(C#N)c3)C(C2)[C@H]2CCCCN21 (stereo not given in full) | 1 | -1 | -3 | nt | -6 | nt | nt | nt | nt
Cc1nc(-c2ccc(F)cc2)c(CC(=O)N(C)CC(=O)Nc2ccc(Cl)c(C(F)(F)F)c2)s1 | -1 | -16 | 19* | -1 | 32* | 1 | 1 | 25* | 14*
Clc1ccc(CN2CCN(N=Cc3cccc(OCc4ccccc4)c3)CC2)cc1 | 0 | 4 | 1 | nt | -3 | nt | nt | nt | nt
CC(C)(C)NC(=O)C(OC(=O)c1cccs1)c1ccccc1 (stereo not given) | 0 | 3 | -2 | -5 | 9 | nt | nt | nt | nt
Cc1cc(C(=O)COC(=O)c2ccc3c(c2)OCO3)c(C)n1CC1CCCO1 (stereo not given) | -1 | 1 | -2 | -1 | 0 | nt | nt | nt | nt
Cc1ccc(C)c(OCC(=O)N(C)CC(=O)Nc2ccc(Cl)c(C(F)(F)F)c2)c1 | 0 | -17 | 8.8* | 10 | 23* | 4 | 0 | 31* | 17*
COc1cc(/C=C/c2nc3ccccc3s2)cc(OC)c1O | -5 | -5 | -9 | -40 | -22 | nt | nt | nt | nt
Cc1cc(C)cc(NC(=O)C(OC(=O)c2cccs2)c2ccccc2)c1 (stereo not given) | -1 | -22 | 11* | -3 | 21* | 5 | 2 | 11 | 8
COc1cc(CC(=O)Nc2ccc(Cl)c(C(F)(F)F)c2)cc(OC)c1OC | -1 | -6 | 3 | 5 | 7 | nt | nt | nt | nt
Cc1cccc(NC(=O)c2nc[nH]c2C(=O)N[C@@H](C)c2ccccc2)c1 | 0 | -8 | 10.0* | 9 | 26* | 9 | 3 | 29* | 15*
CCc1nc2ccc(C(=O)Nc3ccc4c(c3)OCC(=O)N4)cn2c1N(CC)CCOC | 0 | 7 | -1 | -4 | -1 | nt | nt | nt | nt
C=CC[C@@H](CC(=O)N(CCO)Cc1ccccc1)C(=O)N[C@H](COC(=O)[C@@H](CC=C)Cc1ccc(F)cc1)c1ccccc1 | 0 | -45 | 15* | -4 | 34* | 9 | 4 | 33* | 17*
CCC(C(=O)OCC(=O)Nc1ccc(SC(F)F)cc1)c1ccccc1 (stereo not given) | 0 | -25 | 12* | 14 | 29* | 5 | 3 | 43* | 23*
CCOc1ccc(Cl)cc1-c1cc(C(=O)Nc2ccc(OC)cc2OC)[nH]n1 | 0 | -2 | -1 | -16 | -3 | nt | nt | nt | nt
C=CCC[C@@H](Cc1ccc(F)cc1)C(=O)OC[C@@H]1CCCN1C(=O)[C@H](CC=C)CC(=O)N[C@H](CO)Cc1ccccc1 | 1 | -50 | 9.4* | 2 | 27* | 0 | 0 | 28* | 12*
O=C(Nc1cccc([N+](=O)[O-])c1)Nc1cccc([N+](=O)[O-])c1 | 0 | 9 | -4 | 6 | 13 | nt | nt | nt | nt
Cc1cccc(NC(=O)c2nc[nH]c2C(=O)N(C)Cc2ccccc2)c1 | 0 | -24 | 9.4* | -6 | 21* | 2 | 0 | 10 | 7
COCCNC(=O)c1ccc2c(c1)NC(=O)CS2 | 0 | 4 | -5 | 3 | -4 | nt | nt | nt | nt
CCN(c1ccccc1)S(=O)(=O)c1cc(C(=O)Nc2ccc(Br)cc2)ccc1F | 0 | -13 | 12* | 5 | 24* | 8 | 3 | 26* | 13*
COc1ccc(OC)c(-c2csc(NC(=O)CSc3ccc(Br)cc3)n2)c1 | 0 | 0 | 3 | -10 | 4 | nt | nt | nt | nt
Cc1cc(Cl)ccc1OC(C)C(=O)Nc1cccc(S(=O)(=O)N2CCOCC2)c1 (stereo not given) | 0 | 9 | -4 | 6 | -9 | nt | nt | nt | nt
O=C(CSc1nnc(-c2cccs2)n1Cc1ccco1)Nc1ccc(Oc2ccccc2)cc1 | 1 | -17 | 8.7* | nt | 21* | 13 | 5 | 28* | 14*
C#Cc1cccc(OCC(C)CN2CCC(C(O)(c3ccccc3)c3ccccc3)CC2)c1 (stereo not given) | 1 | -14 | 8 | nt | 15 | nt | nt | nt | nt
COc1ccc(OC)c(-c2csc(NC(=O)CSc3ccc([N+](=O)[O-])cc3)n2)c1 | 0 | -21 | 11* | 0 | 23* | 6 | 2 | 29* | 13*
N#C/C(=C(/O)CSc1nnc(Cc2cccs2)n1C1CCCCC1)c1nc2ccccc2[nH]1 | -2 | -14 | -8 | -36 | -15 | nt | nt | nt | nt
SMILES | KLK7 zymogen act | HGIII-sPLA2 inh | ADAM17 inh | CendR NRP1 mod | ADAM10 inh | ADAM10 confirm | ADAM17 counter | ADAM10 ctr | ADAM17 confirm
COC(=O)[C@]12C[C@H](CC(=O)NCCc3ccccc3OC)C(=O)N(Cc3cccc4ccccc34)C1=C[C@H](C(C)C)O[C@@H]2C1CC1 | 0 | -1 | 11* | nt | 22* | 8 | 2 | 27* | 17*
CCCCCN1CCCCC(NC(=O)c2cc(OC)c(OC)c(OC)c2)C1=O (stereo not given) | 0 | 8 | -4 | nt | -2 | nt | nt | nt | nt
COC(=O)COc1ccc2c(=O)c(-c3ccccc3)coc2c1 | 0 | -7 | -2 | 4 | 0 | nt | nt | nt | nt
COc1ccc(NC(=O)c2cc(-c3cc(Cl)ccc3OC)n[nH]2)c(OC)c1 | 0 | -2 | 13* | -4 | 29* | 7 | 2 | 35* | 18*
CC(=O)Oc1ccc(-c2cc3ccccc3oc2=O)cc1 | -4 | 10 | -86 | -8 | -221 | nt | nt | nt | nt
CNCC(=O)Nc1ccc(OC(F)(F)F)cc1 | 0 | 5 | -5 | -11 | -8 | nt | nt | nt | nt
COc1ccc(CNC(=O)CN(Cc2ccccc2)S(=O)(=O)c2ccc(Cl)cc2)cc1 | 0 | 2 | 21* | 13 | 29* | 4 | 1 | 13 | 10*
Cc1ccc(/C=C/C(=O)Nc2ccc([N+](=O)[O-])cc2)o1 | -1 | -21 | 5 | -5 | 14 | nt | nt | nt | nt
CN(C)c1ccc(NS(=O)(=O)c2ccc(Cl)cc2)cc1 | 1 | 17 | 13* | 0 | 34* | 5 | 1 | 8 | 3
CC(=O)c1cccc(NC(=O)C(OC(=O)c2ccccc2NS(=O)(=O)c2cccs2)c2ccccc2)c1 (stereo not given) | -2 | -39 | 10* | -12 | 21* | 13 | 5 | 12 | 18*
Cc1ccc(S(=O)(=O)Nc2nc(C)c(NC(=O)Nc3ccc(Cl)cc3Cl)s2)cc1 | 0 | -5 | -2 | -4 | 2 | nt | nt | nt | nt
NC(CCc1ccccc1)c1csc(NC(=O)Nc2ccccc2Oc2ccccc2)n1 (stereo not given) | 0 | 10 | 14* | -4 | 29* | 7 | 3 | 23* | 13*
